SMILES strings stand for the structures. Inconclusive results are not listed. A call without a number means that no potency is given here. A number with no mark means an inactive call. The source made the active and inactive calls. Calls follow the shape of the dose curve; as a rule, active = well fitted inhibition curve with a large enough effect in the signal ratio in the repeat runs (not every such curve was filed as active); inconclusive = weak or mixed curves; inactive = flat fitted curve, though single readings scatter; the % refers to the signal ratio.
Potency is read from the fitted curve at half-maximal effect.

In the test the target is Progesterone receptor (Homo sapiens) (UniProt P06401). The test is described as follows: qHTS assay to identify small molecule antagonists of the progesterone receptor (PR) signaling pathway (AID 1346795). Particulars: PR-UAS-bla HEK293T, beta-lactamase FRET ratio, 16 h; series mostly up to 92.4 µM. Summed up: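 Screening used a GripTite HEK293T line with PR-responsive UAS-beta-lactamase. Cells were challenged with compound in the presence of 1 nM R5020 final for 16 hr at 37C; B/G FRET substrate, 2 hr room temperature, fluorescence.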
Progesterone receptor (Homo sapiens), sequence (P06401 whole entry, looked up): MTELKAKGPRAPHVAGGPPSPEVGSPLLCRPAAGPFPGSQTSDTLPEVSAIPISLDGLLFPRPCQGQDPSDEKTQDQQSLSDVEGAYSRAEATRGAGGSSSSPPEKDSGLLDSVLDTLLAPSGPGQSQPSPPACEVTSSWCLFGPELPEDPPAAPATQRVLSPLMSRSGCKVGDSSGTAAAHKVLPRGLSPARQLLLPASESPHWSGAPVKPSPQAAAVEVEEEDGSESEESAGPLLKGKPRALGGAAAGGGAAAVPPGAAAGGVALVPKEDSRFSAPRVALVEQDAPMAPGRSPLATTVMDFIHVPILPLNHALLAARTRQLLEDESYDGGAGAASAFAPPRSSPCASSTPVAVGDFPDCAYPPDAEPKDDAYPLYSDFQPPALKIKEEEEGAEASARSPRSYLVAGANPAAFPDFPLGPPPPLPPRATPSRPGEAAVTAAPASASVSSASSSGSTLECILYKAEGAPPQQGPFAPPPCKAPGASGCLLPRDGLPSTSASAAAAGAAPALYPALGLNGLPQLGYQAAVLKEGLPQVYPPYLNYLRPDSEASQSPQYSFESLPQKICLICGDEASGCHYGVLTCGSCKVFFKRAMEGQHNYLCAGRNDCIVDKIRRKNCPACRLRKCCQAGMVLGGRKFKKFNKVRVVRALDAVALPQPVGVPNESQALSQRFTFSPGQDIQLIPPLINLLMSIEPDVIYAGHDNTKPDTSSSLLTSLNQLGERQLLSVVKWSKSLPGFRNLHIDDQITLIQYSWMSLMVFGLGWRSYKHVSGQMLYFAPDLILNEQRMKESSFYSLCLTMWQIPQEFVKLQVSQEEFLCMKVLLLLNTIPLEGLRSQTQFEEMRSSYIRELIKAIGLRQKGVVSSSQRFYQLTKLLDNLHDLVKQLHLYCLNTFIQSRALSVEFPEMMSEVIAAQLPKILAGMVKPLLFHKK
(In general: In qHTS, concentration-response curves come from the screen itself.)
For the molecule `CC(CCc1ccc2c(c1)OCO2)NN` (stereo not given), the Potency entry was “inactive”.
As to `Cc1cc(S(=O)(=O)O)ccc1N=Nc1c(O)ccc2ccccc12`, the Potency entry is “inactive”.
Same read-out and setting: the value for `OC/C(Br)=C(\Br)CO` was “inactive”; that for `CN1CCCN=C1/C=C/c1cccs1` was “inactive”.
In the case of `CC1(C)C(=O)N(Br)C(=O)N1Cl`, the Potency result is “inactive”.
Regarding `O=C(O)c1cccc(O)c1`, the Potency result is “inactive”.
Still for that read-out and setting: in the case of `NC(=O)Nc1ccc(Cl)cc1` it was “inactive”; in that of `O=C(O)c1ccc(CO)o1`, “inactive”; in that of `CCCCCCOC(=O)C(C)C`, “inactive”.
The same measure, in the same setting: the value for `CCCCCCCCCCCC[N+](C)(C)CCCS(=O)(=O)[O-]` was “inactive”; that for `CCCOCCOCCO` was “inactive”; that for `Cc1cc(O)c2c(O)c3c(O)cccc3cc2c1` was “inactive”.
With `Cn1c(=O)c2c(ncn2CC(=O)O)n(C)c1=O`, the Potency entry is “inactive”.
The same measure, in the same setting: the value for `CC#N` was “inactive”; that for `CO[C@H]1O[C@H](CO)[C@@H](O)[C@H](O)[C@H]1O` was “inactive”.
On the same count and under the same terms, in the case of `Cc1oncc1C(=O)Nc1ccc(C(F)(F)F)cc1` it was 61.1 µM (active).
Take `CC1CN(c2cc3c(cc2F)c(=O)c(C(=O)O)cn3-c2ccc(F)cc2F)CCN1` (stereo not given): the activity change, negative = inhibition is 4.51% [at 8.39 µM].
For `Cc1nc2ccccc2s1`, the Potency result is “inactive”.
The same measure, in the same setting: the value for `CCOCCn1c(C2CCN(CCc3ccc(C(C)(C)C(=O)O)cc3)CC2)nc2ccccc21` was “inactive”; that for `CC(=O)Nc1ccc(N)cc1` was “inactive”.
Still for that read-out and setting: the value for `CCC(=O)OC/C=C/c1ccccc1` was “inactive”.
As for `CN1CCN(c2c(F)cc3c(=O)c(C(=O)O)cn4c3c2OCN4C)CC1`, the activity change, negative = inhibition was 0.0233% [at 18.9 µM].
On to `O=S(=O)(c1ccccc1)c1ccc(Cl)cc1`, for which the Potency was 24.3 µM (active).
The same measure, in the same setting: the value for `O=C(CCC1CCN(Cc2ccccc2)CC1)c1ccc2c(c1)NCCCC2` was “inactive”; that for `CCn1nc(C)c2c1C(=O)NCC(c1ccc(O)cc1)=N2` was “inactive”; that for `CCc1nn(CCCN2CCN(c3cccc(Cl)c3)CC2)c(=O)n1CCOc1ccccc1` was 26.6 µM (active).
For `CC(C)(C)C(=O)C(Oc1ccc(Cl)cc1)n1ccnc1` (stereo not given), the Potency was 23.7 µM (active).
For `CN(C)C(=O)Nc1ccc(Oc2ccc(Cl)cc2)cc1`, the Potency was 34.4 µM (active).
As to `Nc1nc(Cl)nc2c1ncn2[C@@H]1O[C@H](CO)[C@@H](O)[C@@H]1F`, the Potency entry is “inactive”.
Still for that read-out and setting: in the case of `CC(=O)OCC(=O)[C@H]1CC[C@H]2[C@@H]3CCC4=CC(=O)CC[C@]4(C)[C@H]3CC[C@]12C` it was “inactive”.
